Source: PubChem
In the library only some 19% were active in any assay of this set; here they are far more common.
HT1080 IDH1KD tx: HT-1080 IDH1 knockdown cell toxicity (counter line) | HT-1080 IDH1 knockdown viability, ATP luminescence, 48 h | Potency, µM (titrated, usually from 46.1 µM), inactives show at the top dose activity, negative = toxicity, actives largely listed as cytotoxic | 360,000 tested, 2% active;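 further: 0% = DMSO wells and -100% = cell-free medium wells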
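Luminescent ATP read-out (CellTiter-Glo, 10 min at room temperature) after 48 h compound exposure at 37 °C gave viability of IDH1-knockdown HT-1080 cells. Activity was normalised to DMSO and cell-free wells, then fitted as concentration-response curves.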
DT40 TDP1 CPT: DT40-hTDP1 cell growth loss with CPT. AID 686979. chicken DT40 Tdp1-/-;hTDP1 cells + 20 nM CPT, ATP luminescence, 48 h. Potency, µM (highest dose often 46.2 µM), for inactives: top-dose activity change, negative = growth inhibition, actives largely listed as inhibitors. 420,000 tested, 12% active; further: nearly all actives have a fitted effect of over 55% in size
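Chicken DT40 Tdp1-/- cells complemented with human TDP1, 400 cells/well, exposed to compounds plus 20 nM camptothecin for at least 48 h at 37 C; viability read as ATP content by CellTiter-Glo luminescence.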
KB-3-1 tox: KB-3-1 parental cell cytotoxicity; KB-3-1 viability, CellTiter-Glo ATP luminescence, 72 h; Potency, µM (titrated, usually from 46.1 µM), actives largely listed as cytotoxic; 400,000 tested, 1.4% active; further: nearly all actives have a fitted effect of over 60% in size
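Multi-concentration cytotoxicity screen in KB-3-1 cells grown in DMEM lacking phenol red with 10% FBS. After 72 h at 37 °C with compound, ATP-dependent luminescence was recorded.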
DT40 TDP1 no CPT: qHTS for Inhibitors of human tyrosyl-DNA phosphodiesterase 1 (TDP1): qHTS in cells in absence of CPT. Potency, µM (titrated, usually from 46.2 µM), for inactives: at the top dose activity change, negative = growth inhibition, most hits filed as inhibitors. DT40 Tdp1-/- hTDP1 cells, no CPT, ATP luminescence, 48 h. AID 686978, 2013. 420,000 tested, 15% active; further: nearly all actives have a fitted effect of over 55% in size
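Stably hTDP1-transfected Tdp1-null chicken DT40 cells were treated with library compounds minus camptothecin and grown for at least 48 hr at 37 °C, after which cellular ATP was quantified by luminescence.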
HT1080-NT tox: kills 2HG-producing HT-1080-NT fibrosarcoma cells; HT-1080-NT fibrosarcoma viability, CellTiter-Glo ATP luminescence, 48 h; Potency, µM (doses to about 46.1 µM), for inactives: at the top dose activity, negative = less viability, actives largely listed as cytotoxic; 360,000 tested, 1.6% active; AID 686970;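 further: NT is the 2HG producing partner of a matched IDH1 knockdown line; 0% = DMSO-treated cells and -100% = media-only wells without cells; nearly all actives have a fitted effect of over 55% in size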
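Read-out is CellTiter-Glo luminescence after 10 minutes at room temperature, following 48 hours' compound treatment of HT-1080-NT cells (750 cells/well, RPMI, 5% FBS, 37 degrees C).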
KB-V1 cytotox: kills drug-selected multidrug resistant KB-V1 cells | KB-V1 MDR cells viability, CellTiter-Glo, 72 h | Potency, µM (top dose mostly 46.1 µM), usual class: cytotoxic | 400,000 tested, 3.4% active | AID 1347076; further: nearly all actives have a fitted effect of over 60% in size
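KB-V1 MDR subline cells in DMEM (phenol-red free, 10% FBS) exposed to compounds in qHTS concentration series for 72 h at 37 degrees C. Viability read by CellTiter-Glo luminescence; concentration-effect curves fitted after normalization and correction.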
* = called active by the depositor. The call rests on the fitted dose curve; in most records, active means well fitted curve in the direction sought with a large enough effect; inconclusive means small, poorly fitted or top-dose-only effect, or another doubt; inactive means no such curve, though single readings can be large; an effect the other way counts as inactive or inconclusive. Unless noted, on the % scale 0 is the no-effect control and ±100 the full control effect; potency means the concentration at half of the fitted maximal effect.

How did COc1ccc(CCN=C(N)NS(=O)(=O)c2ccc(C)cc2)cc1 do in these assays?
HT1080 IDH1KD tx: -15%; DT40 TDP1 CPT: -24%; KB-3-1 tox: inactive; DT40 TDP1 no CPT: inconclusive; HT1080-NT tox: 1%; KB-V1 cytotox: inactive

How did CSc1ccc(-c2nc3c(C)cccn3c2Nc2ccc3c(c2)OCCO3)cc1 do in these assays?
DT40 TDP1 CPT: inconclusive; KB-3-1 tox: inactive; DT40 TDP1 no CPT: inconclusive; KB-V1 cytotox: inactive

Results for O=C(Nc1ccc(Cn2cccn2)cc1)c1ccc(COc2ccc(Br)cc2)cc1 ?
HT1080 IDH1KD tx: -1%; DT40 TDP1 CPT: -19%; KB-3-1 tox: inactive; DT40 TDP1 no CPT: -19%; HT1080-NT tox: 4%; KB-V1 cytotox: inactive

What do the screens show for `CCCCCn1c(=O)[nH]c2cc(C(=O)NCCCN(C)Cc3ccccc3)ccc2c1=O`?
HT1080 IDH1KD tx: 6%; DT40 TDP1 CPT: -30%; KB-3-1 tox: inconclusive; DT40 TDP1 no CPT: -27%; HT1080-NT tox: 0%; KB-V1 cytotox: 21µM*

How did Cc1ccccc1-n1nc2c(c1NC(=O)c1c(-c3ccccc3Cl)noc1C)CSC2 do in these assays?
HT1080 IDH1KD tx: -16%; DT40 TDP1 CPT: -30%; KB-3-1 tox: inactive; DT40 TDP1 no CPT: 21µM*; HT1080-NT tox: -1%; KB-V1 cytotox: inactive

How did CCCCCCC[n+]1ccc(C)c2ccccc21 do in these assays?
DT40 TDP1 CPT: 0.45µM*; KB-3-1 tox: 0.58µM*; DT40 TDP1 no CPT: 0.45µM*; KB-V1 cytotox: inactive

What do the screens show for `COc1cccc(CN(C)C(=O)c2cc(-c3ccc(OC)c(OC)c3)nc3ccccc23)c1`?
HT1080 IDH1KD tx: -16%; DT40 TDP1 CPT: 15µM*; DT40 TDP1 no CPT: inconclusive; HT1080-NT tox: -10%

What do the screens show for `Cc1ccc(CNC(=O)C(=O)NCC(c2cccs2)S(=O)(=O)c2ccc(C)cc2)cc1` (configuration not stated)?
DT40 TDP1 CPT: inconclusive; KB-3-1 tox: inactive; DT40 TDP1 no CPT: inconclusive; KB-V1 cytotox: inactive

What do the screens show for `O=C1[C@@H]2Cc3ccccc3CN2C(=O)N1c1cccc(F)c1`?
HT1080 IDH1KD tx: 0%; DT40 TDP1 CPT: 4%; KB-3-1 tox: inactive; DT40 TDP1 no CPT: -9%; HT1080-NT tox: 27%; KB-V1 cytotox: inactive

Results for CCCc1cc(=O)[nH]c(SCC(=O)NN(c2ccccc2)c2ccccc2)n1 ?
HT1080 IDH1KD tx: -1%; DT40 TDP1 CPT: 0%; KB-3-1 tox: inconclusive; DT40 TDP1 no CPT: inconclusive; HT1080-NT tox: -3%; KB-V1 cytotox: inactive

Results for O=C(Cc1csc2nc(-c3ccccc3)cn12)NCc1ccc(F)cc1 ?
DT40 TDP1 CPT: -15%; KB-3-1 tox: inactive; DT40 TDP1 no CPT: -11%; KB-V1 cytotox: inactive

What do the screens show for `COc1cc(O)c(CC=C(C)C)c(O)c1C(=O)CCc1ccc(O)cc1`?
HT1080 IDH1KD tx: inconclusive; DT40 TDP1 CPT: 21µM*; KB-3-1 tox: inactive; DT40 TDP1 no CPT: 21µM*; HT1080-NT tox: -24%; KB-V1 cytotox: inactive

Results for COc1ccc(-c2nc3cc(C)c(Br)c(C)n3c2Cc2ccc(C)cc2)cc1OC ?
HT1080 IDH1KD tx: -1%; DT40 TDP1 CPT: inconclusive; KB-3-1 tox: inactive; DT40 TDP1 no CPT: inconclusive; HT1080-NT tox: 5%; KB-V1 cytotox: inactive
